VP16 counter: Gal4-VP16 reporter inhibition counter-screen; Drosophila S2 Gal4-VP16 UAS-luciferase, luminescence, 20 h; Potency, µM (top dose mostly 53.6 µM), without a hit: at the top dose activity, negative = inhibition, actives largely listed as inhibitors; 3.5% of 310,000 active; AID 2546;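 also: Gal4-VP16 expression switched on by copper sulfate through the metallothionein promoter; potency is read from the fitted curve at half-maximal effect; nearly all actives have a fitted effect of over 50% in size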
B2AR arrestin: agonists driving beta-arrestin recruitment to human beta2-adrenergic receptor; P07550; beta-arrestin recruitment to beta2AR, cell-based reporter; Potency, µM (top dose mostly 46.1 µM), for inactives: at the top dose activation, usual class: activators; 0.02% of 330,000 active;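 also: potency is read from the fitted curve at half-maximal effect; 0% = DMSO controls and full agonism = EC100 isoproterenol or metaproterenol; nearly all actives have a fitted effect of over 65% in size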
ELG1 repair inh: blocks ELG1-dependent DNA repair in HEK293T cells. HEK293T ELG1-luciferase reporter, luminescence, 16 h; DNA damage induced by 5-fluorouridine. Potency, µM (series often up to 46.1 µM), for the others: top-dose activity change, negative = inhibition, hits mostly inhibitors. 2.3% of 330,000 active. AID 504467; also: potency is read from the fitted curve at half-maximal effect; nearly all actives have a fitted effect of over 55% in size
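HEK293T cells expressing luciferase-tagged ELG1 (2,000/well) received 5-Fluorouridine plus compound or DMSO for 16 hr at 37 °C. Luciferase was read by ONE-Glo luminescence after 30 min at room temperature.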
TSHR antag: antagonists of human thyroid stimulating hormone receptor | P16473 | TSHR-expressing cells, TSH-stimulated cAMP HTRF, 2 h; stronger effect = lower value | activity change, negative = inhibition, % at 11.5 µM | 0.2% of 330,000 active | AID 504810;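 active = activity change below a set negative limit, meaning inhibition stronger than a set level, cut at about -70% in these data; inconclusive = activity change between two set negative limits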
Target sequence (P16473 whole entry, looked up): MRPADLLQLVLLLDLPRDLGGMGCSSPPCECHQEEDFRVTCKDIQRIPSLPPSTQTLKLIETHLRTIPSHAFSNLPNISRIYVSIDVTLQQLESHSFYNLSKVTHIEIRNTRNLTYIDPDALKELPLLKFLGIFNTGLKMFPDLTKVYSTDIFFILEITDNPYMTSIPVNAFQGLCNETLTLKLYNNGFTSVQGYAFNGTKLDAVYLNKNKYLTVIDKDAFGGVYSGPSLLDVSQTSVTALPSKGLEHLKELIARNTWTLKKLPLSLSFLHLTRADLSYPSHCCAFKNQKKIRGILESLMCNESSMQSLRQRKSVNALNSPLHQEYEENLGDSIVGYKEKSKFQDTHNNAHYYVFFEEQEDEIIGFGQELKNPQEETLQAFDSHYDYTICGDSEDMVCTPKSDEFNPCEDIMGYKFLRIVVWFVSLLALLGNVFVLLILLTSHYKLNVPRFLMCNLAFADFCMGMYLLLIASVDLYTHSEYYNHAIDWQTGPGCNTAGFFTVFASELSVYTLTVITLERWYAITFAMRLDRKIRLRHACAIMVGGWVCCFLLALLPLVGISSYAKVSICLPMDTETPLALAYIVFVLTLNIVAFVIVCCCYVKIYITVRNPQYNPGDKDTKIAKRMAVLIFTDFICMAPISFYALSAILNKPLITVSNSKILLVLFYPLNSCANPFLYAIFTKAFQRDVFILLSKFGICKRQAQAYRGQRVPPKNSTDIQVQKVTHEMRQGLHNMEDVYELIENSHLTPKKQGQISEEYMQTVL
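Competitive HTRF cAMP read-out (cryptate anti-cAMP antibody, cAMP-d2; 30 min, room temperature) in freshly harvested TSHR cells. Compounds added before TSH at EC80 (4nM final), followed by 2 hours' incubation at 37 deg C.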
RORg inh: ROR gamma (mouse) transcription inhibition; Drosophila S2 Gal4-RORgamma UAS-luciferase reporter, 20 h; Potency, µM (highest dose often 53.6 µM), without a hit: at the top dose activity change, negative = inhibition, actives largely listed as inhibitors; 5.4% of 310,000 active; P51450; also: potency is read from the fitted curve at half-maximal effect; nearly all actives have a fitted effect of over 60% in size
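Luminescence from a UAS-regulated Photinus luciferase reporter in stably transfected Drosophila Schneider cells is measured; decreased signal marks ROR gamma inhibition. Fusion expression is induced by 700 uM copper sulfate for 20 hr.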
* = called active by the depositor; ? = inconclusive; nt = no result given; [ ] = remark or other dose. This is a sample that favours compounds with a hit; in the whole collection about 7.5% have one here. Unless noted, calls follow the shape of the dose curve; as a rule, active = well fitted curve in the direction sought with a large enough effect; inconclusive = small, poorly fitted or top-dose-only effect, or another doubt; inactive = no such curve, though single readings can be large; an effect the other way counts as inactive or inconclusive. Unless noted, % is scaled to controls: 0 for no effect and ±100 for the full control effect.

SMILES	VP16 counter	B2AR arrestin	ELG1 repair inh	TSHR antag	RORg inh
Cc1cc(-c2nnc(SCC(=O)Nc3c(C)cccc3C)n2N)n[nH]1	3%	0%	12%	-4	-12%
COC(=O)c1nn(-c2ccc(Oc3ccccc3)cc2)c(=O)cc1O	-14%	0%	-5%	-6	0%
O=C(NC(=S)N(CCO)Cc1ccccc1)c1cc(Br)ccc1Cl	1.8µM*	9%	16%	-2	0.79µM*
CCCCC1=NN(C(=O)c2cccnc2)C(O)(C(F)(F)F)C1 (centres undefined)	?	-1%	-5%	5	10µM*
O=C(NNC1=Nc2ccccc2SC1)c1ccccc1F	0.71µM*	0%	5.8µM*	-3	0.89µM*
N[C@@H](C(=O)O)c1cc(O)ccc1Cl	1%	nt	nt	nt	1%
CCOC(=O)c1sc(NC(=O)c2ccc(S(=O)(=O)N3CCOCC3)cc2)nc1-c1ccccc1	-6%	-1%	26µM*	-4	?
CC(/C=C/c1ccccc1)=N/NC(=O)c1cc([N+](=O)[O-])cc([N+](=O)[O-])c1	0.18µM*	-3%	-21%	0	0.18µM*
COc1cc(NC(=O)c2cc(-c3ccc4c(c3)OCO4)on2)cc(OC)c1OC	-21%	0%	-4%	-21	-19%
COc1ccc(Cc2noc(-c3ccc([N+](=O)[O-])cc3)n2)cc1OC	-14%	0%	18µM*	-3	?
COc1cc(NC(=O)CN2CCN(Cc3ccc4c(c3)OCO4)CC2)cc(OC)c1	-1%	0%	23µM*	-3	-1%
Cc1cc(NC(=O)COC(=O)Cn2[nH]c(=O)c3ccccc3c2=O)c([N+](=O)[O-])cc1C	nt	0%	15%	0	nt
Cc1cccc(/C=N/NC(=O)c2cccc(Cl)c2)n1	11µM*	-1%	9%	9	7.1µM*
CCc1ccc(S(=O)(=O)/N=C2\C=C(Nc3ccc(O)cc3)C(=O)c3ccccc32)cc1	11µM*	1%	3.3µM*	-19	10µM*
S=c1[nH]nc(-c2ccccn2)n1/N=C/c1ccc(-c2ccccc2Cl)o1	-4%	-1%	?	6	8.9µM*
NCCCCCCCCCCN	nt	nt	nt	-6	nt
O=C(Nc1ccc(N2CCCCC2)cc1)c1ccccc1	?	0%	?	0	3.5µM*
Cc1onc(-c2ccccc2Cl)c1C(=O)O/N=C(\N)c1ccccc1	6.3µM*	-1%	-3%	-15	14µM*
c1ccc(CNc2oc(-c3ccccc3)nc2-c2cccc3ccccc23)cc1	-9%	nt	nt	nt	3%
O=C(CNC(=O)C1COc2ccccc2O1)N/N=C\c1ccccc1Cl (centres undefined)	-12%	0%	-1%	-12	10%
O=C(/C=C/c1ccc(F)cc1)NC(=S)N1CCN(c2ccccn2)CC1	20µM*	-1%	18%	-2	2.5µM*
CCCOc1ccc(Br)cc1-c1cc(-c2ccc(Cl)cc2)[nH]c1-c1ccncc1	-12%	nt	nt	nt	-8%
O=C(O)CSc1nnc(NC(=O)c2ccc3c(c2)OCO3)s1	13µM*	0%	-10%	-6	13µM*
CCOCC(=O)O	-3%	nt	nt	nt	-9%
COc1cccc(C(=O)NC(=S)Nc2ccc([N+](=O)[O-])cc2C)c1	?	-1%	13%	7	7.1µM*
CCCCn1c(Cl)nc2c1c(=O)n(C)c(=O)n2C	-1%	-1%	9%	-1	-6%
Cc1ccccc1NC(=S)NNC(=O)c1ccco1	nt	3%	?	4	nt
COc1ccc(-c2cc(C(=O)N3CCN(c4ccccc4F)CC3)c3ccccc3n2)c(OC)c1	nt	6%	5.8µM*	-20	nt
CCOC(=O)N/N=C1/C[C@@H](O)[C@@H](O)[C@@H]2[C@@H]3C(=O)N([C@@H](C)c4ccccc4)C(=O)[C@H]3CC[C@H]12	-14%[10 µM]	nt	nt	nt	4%[10 µM]

Screening data (PubChem BioAssay)
